# The whole screen tested about 1,800 compounds, of which about 710 (39%) were called active. Roughly 28% stayed inconclusive and do not appear here. The list is a sample of the results. Entries with a potency or affinity are not part of this list. Values without a mark were called inactive.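 How the source made its calls: active means luciferase signal rise whose fitted curve crosses a set activity limit at or below the top valid tested dose; inconclusive means flat fit with 30 to 70% rise, or poor fit; inactive means signal falling, flat within 30%, or crossing above top dose.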
# Assay: luciferase activators in glycosylation-insensitive reporter cells, dose response, counter-screen for N-linked glycosylation inhibitor project, D54 LucT cells, luminescence, cherry pick (AID 624404);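 further: 0% = median neutral control signal and 100% = twice that signal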
# Conditions: D54 LucT luciferase reporter counterscreen, 24 h; series mostly up to 19.5 µM; activity increase (luciferase signal): at the top concentration
row,Structure (SMILES),activity increase (luciferase signal) [%]
1,Oc1cc(NCc2ccc(Cl)cc2)cc2cccnc12,-33.2
2,COc1cc(CNc2ccc(O)cc2)cc(Br)c1OCc1ccccc1,23.2
3,CC(=O)n1cc(/C=N/NC(=O)c2sc(C)nc2C)c2ccccc21,65.5
4,CCOc1ccc(-n2c(C)cc(C(=O)CCl)c2C)cc1,-6.33
5,COc1ccc(Nc2c3ccccc3nc3ccccc23)cc1,-37.8
6,COCCOC(=O)c1[nH]c2c(c1C)C(=O)CC(c1ccco1)C2 (stereo not drawn),34.5
7,CN(C)CCCNc1cc(-c2ccccc2)nc2cc(-c3cccc(F)c3)nn12,28.9
8,CCCCCC[n+]1ccccc1/C=C/c1ccc(N(C)C)cc1,-64.3
9,CCN(CC)S(=O)(=O)c1ccc(-c2nnc(SCC(=O)N3CCc4ccccc43)o2)cc1,39
10,O=C(c1ccc(Cl)cc1)C(CN1CCCCC1)c1ccccc1 (stereo not drawn),-90.7
11,Cc1ccc(Oc2ccc(S(=O)(=O)N3CCOCC3)cc2C(N)=O)c(-n2nc3ccccc3n2)c1,-17.3
12,Nc1ccc2nc(-c3ccccc3)c(-c3ccccc3)nc2c1,4.94
13,O=S(=O)(Nc1cccc2cccnc12)c1ccc(S(=O)(=O)N2CCCC2)cc1,-5.43
14,COc1ccc2nc3c(cc2c1)c(NC(=O)CC(C)C)nn3CC(C)C,-23.4
15,O=C(Nc1c2ccccc2nc2ccccc12)C(Cl)(Cl)Cl,41.3
16,CN1CC(=O)N2C(c3ccc(Cl)cc3)c3[nH]c4ccccc4c3C[C@H]2C1=O (stereo partly drawn),11.1
17,COc1ccc(Cn2c(=O)c3[nH]cnc3n(-c3ccccc3C)c2=O)cc1,14.1
18,Cc1cc(-n2c(SCC(=O)NCCC3=CCCCC3)nc3n[nH]c(C)c3c2=N)ccc1Cl,12.7
19,CCN(CC)CCCNC(=O)CSc1c2c(nc3cc(Cl)ccc13)CCCC2,-21.6
20,CCOC(=O)c1[nH]c2ccc(F)cc2c1NC(=O)C(C)N1CCc2cc(OC)c(OC)cc2C1 (stereo not drawn),17.3
21,CCN(CC)c1ccc(NC(=O)CC2Oc3ccccc3NC2=O)c(C)c1 (stereo not drawn),13.1
22,COc1ccc(C2C3=C(COC3=O)Oc3cc4c(cc32)OCO4)cc1OC (stereo not drawn),39.7
23,Cc1ccc(C)c(NC(=O)Cn2nnc(C(=O)NCc3ccco3)c2N)c1,50
24,COc1cc(NC(=O)NCc2ccco2)ccc1-c1ccc(NC(=O)NCc2ccco2)cc1OC,-17.9
25,C=CCOc1ccccc1C(=O)/C=C1/C(=O)Nc2ccccc21,39.7
26,c1cnc2nc3c4ccccc4c4ccccc4c3nc2c1,14
27,COc1ccc(-c2nnc(SCC(=O)Nc3ncc(C)s3)n2-c2ccccc2)cc1OC,-24.2

row,Structure (SMILES),activity increase (luciferase signal) [%]
1,CCn1c(SCC(=O)Nc2ccc(C(C)=O)cc2)nc2c([nH]c3ccccc32)c1=O,-9.93
2,Cc1ccc(C(C)C)c(OCc2nnc(SCC(=O)Nc3ncc(C)s3)n2C)c1,-52.9
3,Cc1cc(C)c(NC(=O)CSc2nc(COc3ccccc3)nc3ccccc23)c(C)c1,27.5
4,COc1ccc2c(c1)c1ccc3c(c1n2C)C(=O)C=CC3=O,7.43
5,CC1(C(=O)NCc2ccc(F)c(F)c2)Cc2c(-c3ccc4c(c3)OCO4)ccnc2O1 (stereo not drawn),17.7
6,O=C(N/N=C/c1cccc(Br)c1)c1ccc(N2CCCC2=O)cc1,60.1
7,CC(=O)/C=C/c1ccccc1Oc1c(F)c(F)nc(F)c1F,-19.5
8,CC(=O)N1c2ccccc2C(=O)C1N(C)c1ccc(C)cc1 (stereo not drawn),11.4
9,COc1ccc(CCn2c(=N)c(C(=O)NCCN3CCOCC3)cc3c(=O)n4cccc(C)c4nc32)cc1OC,8.4
10,COc1ccc(CCn2c(=N)c(C(=O)NCC3CCCO3)cc3c(=O)n4cccc(C)c4nc32)cc1 (stereo not drawn),-27.9
11,COc1ccc(NC(=O)COC(=O)/C=C/C(=O)OCC(=O)Nc2ccc(OC)c(Cl)c2)cc1Cl,0.926
12,CCOc1ccc(Nc2nnc(SCc3nc4ccccc4c(=O)[nH]3)s2)cc1,4.11
13,Cn1cnc([N+](=O)[O-])c1S(=O)(=O)Oc1ccccc1,16.6
14,CCOc1ccc(Nc2c3ccccc3nc3ccccc23)cc1,-45.8
15,CCN1/C(=C/c2sc(-c3ccccc3C)c[n+]2C)Sc2ccccc21,-54.8
16,O=C(CC1Sc2ccccc2NC1=O)NNc1cccc(Cl)c1Cl (stereo not drawn),43.9
17,O=C(Cc1ccc(Cl)cc1)Nc1ccccc1N1CCN(C(=O)c2ccccc2)CC1,309
18,CCOC(=O)c1c(NC(C)=O)sc2c1CCC(C=O)=C2Sc1ccccc1,-5.28
19,CCOC(=O)c1c(NC(=O)CCl)sc(C(=O)N(CC)CC)c1C,-4.47
20,COc1ccc([N+](=O)[O-])cc1NC(=O)CCN1CCN(CCO)CC1,29.9
21,CNC(=O)COC(=O)c1ccccc1C(=O)c1ccc(Cl)c([N+](=O)[O-])c1,-9.98
22,CCOC(=O)c1ccc(-n2cccc2/C=C2\NC(=O)NC2=O)cc1,-16.1
23,CCc1ccc(Oc2coc3cc(OCC(=O)Nc4cc(C)ccc4C)ccc3c2=O)cc1,1.63
24,COc1cc(C2=NOC(C(=O)NCc3ccc(F)cc3)C2)cc(OC)c1OC (stereo not drawn),3.85
25,CN(C)S(=O)(=O)c1ccc(N2CCCC2)c(C(=O)Nc2nccs2)c1,32.4
26,COc1cc(Nc2c3c(nc4ccccc24)CCC3)cc(OC)c1OC,41.2

# Source: PubChem BioAssay AID624404 (Broad Institute, 2012)
